The source of these data is PubChem BioAssay (NCI).

Among the test systems are DU-145 prostate; K-562 leukemia; MALME-3M melanoma; MDA-MB-231 breast; RXF 393 renal; SF-268 CNS; SF-295 CNS; SF-539 CNS; UACC-257 melanoma; M14 melanoma; HCT-15 colon; HT29 colon; SNB-75 CNS; SNB-19 CNS; U251 CNS; SK-MEL-5 melanoma; UACC-62 melanoma; LOX IMVI melanoma; SK-MEL-28 melanoma.
Common to all, as to assay: NCI-60 one-dose screen, 48 h (100 = growth as untreated, 0 = no growth, -100 = all killed)
Conditions in all cases: 10 µM unless noted

SMILES strings stand for the structures. This is part of a sample that, as a whole, favours compounds with a hit. Of some 83,000 tested, about 20% had one in any assay.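 Results are percent growth after 48 hours of single-concentration exposure. 100 means growth as in untreated cells, lower positive values show inhibition; negative values down to -100 show cell death.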 A number with no mark means an inactive call. The source made the active and inactive calls. The calls were made as follows: active = growth percent below 10; inactive = the rest.

Consider `COc1ccc(S(=O)(=O)N2CCCCC2)cc1NC(=O)c1[nH]c(C)c2c1CCCCC2=O`, for which the growth in the assay on DU-145 prostate is 61.5%; in the assay on K-562 leukemia, 22%; in the assay with MALME-3M melanoma, 45.2%; in the assay with MDA-MB-231 breast, 29.1%; in the assay on RXF 393 renal it was 3.54% (active); in the assay with SF-268 CNS, 48.1%. In addition, the growth was 23.9% in the assay with SF-295 CNS; 24.9% in the assay on SF-539 CNS; 32% in the assay with UACC-257 melanoma; 36% in the assay with M14 melanoma; 5.16% (active) with HCT-15 colon; 11% in the assay with HT29 colon. For the same compound, the growth with SNB-75 CNS was 5.25% (active); in the assay with SNB-19 CNS, 36.1%; in the assay on U251 CNS, 23.4%; with SK-MEL-5 melanoma, -24.4% (active); with UACC-62 melanoma, 14.5%; with LOX IMVI melanoma, -56.6% (active). In the assay with SK-MEL-28 melanoma, the growth was 48.1%.
For `Cc1ccc(NC(=O)/C=C/c2ccccc2)c(C(N)=O)c1`, the growth in the assay with DU-145 prostate is -8.15% (active); with K-562 leukemia, 13.1%; in the assay on MALME-3M melanoma, 96.6%; in the assay on MDA-MB-231 breast it was 52.5%; with RXF 393 renal, -9.67% (active); in the assay on SF-268 CNS, 43.3%. The growth with SF-295 CNS is 15.2%; in the assay with SF-539 CNS, 0.356% (active); with UACC-257 melanoma it was 63.2%; in the assay with M14 melanoma, 27%; with HCT-15 colon it was 33.6%; in the assay with HT29 colon it was 14.1%. In addition, the growth is 11.3% in the assay with SNB-75 CNS; 40.5% in the assay with SNB-19 CNS; 28.8% in the assay on U251 CNS; 6.05% (active) in the assay on SK-MEL-5 melanoma; 44.2% in the assay with UACC-62 melanoma; 51.2% in the assay with LOX IMVI melanoma. Also, the growth with SK-MEL-28 melanoma is 33.1%.
On to `COc1ccc(C(=O)c2sc3nc(C)cc(C)c3c2N)cc1OC`, for which the growth was 90.7% with DU-145 prostate; 92.6% in the assay on K-562 leukemia; 83.3% in the assay on MALME-3M melanoma; 56.3% with MDA-MB-231 breast; 93.9% with RXF 393 renal; 60.1% in the assay on SF-268 CNS. Moreover, the growth in the assay with SF-295 CNS was 89.8%; in the assay on SF-539 CNS, 92.2%; with UACC-257 melanoma it was 95.1%; with M14 melanoma it was 105%; in the assay on HCT-15 colon, 85.4%; in the assay on HT29 colon, 88.2%. In addition, the growth with SNB-75 CNS is 84.3%; in the assay with SNB-19 CNS, 79.6%; in the assay with U251 CNS, 66%; in the assay with SK-MEL-5 melanoma it was 93.4%; in the assay on UACC-62 melanoma, 80.8%; in the assay with LOX IMVI melanoma it was 96.5%. Also, the growth with SK-MEL-28 melanoma was 101%.
On to `Cc1ccccc1COc1ccc(-c2ccnn2-c2ccc(Cl)cc2)cc1`, for which the growth with DU-145 prostate was 88.1%; in the assay on K-562 leukemia, 13.7%; in the assay on MALME-3M melanoma it was 67.2%; in the assay on MDA-MB-231 breast it was 84.2%; in the assay on RXF 393 renal, 60.3%; with SF-268 CNS it was 80.5%. The growth was 53.1% with SF-295 CNS; 71.8% in the assay with SF-539 CNS; 75.7% in the assay on UACC-257 melanoma; 39% with M14 melanoma; 39.9% in the assay with HCT-15 colon; 17.6% in the assay with HT29 colon. For the same compound, the growth is 60.7% in the assay on SNB-75 CNS; 62% in the assay with SNB-19 CNS; 46% in the assay on U251 CNS; 66.6% with SK-MEL-5 melanoma; 60.7% in the assay on UACC-62 melanoma; 64.3% with LOX IMVI melanoma. Besides, the growth in the assay on SK-MEL-28 melanoma was 69.4%.
Turning to `COc1ccc2[nH]cc(-c3noc(C(=O)c4cn(C)c5ccc(F)cc45)n3)c2c1`, the growth was 103% in the assay with DU-145 prostate; 101% in the assay with K-562 leukemia; 95.5% in the assay on MALME-3M melanoma; 90.1% in the assay on MDA-MB-231 breast; 116% with RXF 393 renal; 95.3% with SF-268 CNS. Also, the growth with SF-295 CNS was 98.8%; in the assay on SF-539 CNS, 95.8%; in the assay with UACC-257 melanoma it was 97.5%; with M14 melanoma, 98.6%; in the assay on HCT-15 colon, 94.4%; with HT29 colon, 109%. The growth is 74.6% in the assay with SNB-75 CNS; 96% with SNB-19 CNS; 101% with U251 CNS; 92.5% with SK-MEL-5 melanoma; 88.2% in the assay with UACC-62 melanoma; 93.2% in the assay on LOX IMVI melanoma. The growth with SK-MEL-28 melanoma is 105%.
As for `O=C1c2cccc3cccc(c23)C(=O)N1CCCCCN1CCN(CCCCCOc2ccc(-c3nc4ccc(N5CCOCC5)cc4[nH]3)cc2)CC1`, the growth in the assay on DU-145 prostate was 97.4%; in the assay with K-562 leukemia it was 19.6%; with MALME-3M melanoma it was 82.6%; in the assay with MDA-MB-231 breast it was 108%; with RXF 393 renal, -11.5% (active); in the assay on SF-268 CNS it was 136%. In addition, the growth was 16.3% with SF-295 CNS; 54.4% in the assay on SF-539 CNS; 56.3% in the assay with UACC-257 melanoma; 50.6% with M14 melanoma; 80.4% in the assay with HCT-15 colon; 44.3% with HT29 colon. Besides, the growth in the assay with SNB-75 CNS was 112%; with SNB-19 CNS, 129%; in the assay on U251 CNS, 99.6%; with SK-MEL-5 melanoma, 96.7%; with UACC-62 melanoma, 75%; with LOX IMVI melanoma it was 56.4%. Further, in the assay with SK-MEL-28 melanoma, the growth is 95.7%.
Turning to `C=CCSSC1N=CNc2nc[nH]c21` (stereo not drawn), the growth in the assay on DU-145 prostate is 35.8%; in the assay with K-562 leukemia, 11.9%; in the assay on MALME-3M melanoma, 29.9%; in the assay on MDA-MB-231 breast, 39.8%; with RXF 393 renal, 42.5%; in the assay with SF-268 CNS, 27.6%. Further, the growth is 33.2% with SF-295 CNS; 16.4% in the assay with SF-539 CNS; 43.6% in the assay with UACC-257 melanoma; 8.72% (active) in the assay on M14 melanoma; 52.7% in the assay on HCT-15 colon; 50.1% in the assay on HT29 colon. Moreover, the growth in the assay on SNB-75 CNS is 46.9%; in the assay on SNB-19 CNS, 89.1%; in the assay on U251 CNS, 70.2%; with SK-MEL-5 melanoma it was 60.7%; in the assay on UACC-62 melanoma, 16.8%; in the assay on LOX IMVI melanoma, 7.74% (active). For the same compound, in the assay on SK-MEL-28 melanoma, the growth is 114%.
